According to the supplement of paper PMC8975748:
Counter-ions that a name gives are not always drawn.

System: Saccharomyces cerevisiae BY4741 SeMeCo community
Test: z-score of subpopulation abundance vs DMSO median, subpopulation auxotrophic for LUM; higher = larger share of this subpopulation than in DMSO controls
Conditions: 10 µM; 24 h; SM minimal medium; subpopulation (auxotrophy): LUM
Method: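 Fluorescent four-plasmid SeMeCo (self-establishing metabolically cooperating S. cerevisiae BY4741 community; plasmids pH-mRuby2, pL-mWasabi, pU-eCFP, pM-TagRFP657) was grown 24 h in minimal SM medium with each Selleck FDA-approved drug at 10 µM in 384-well plates. Cells were fixed and imaged by high-content confocal microscopy. For each auxotrophic subpopulation (and the prototroph), a z-score gives the deviation from the DMSO vehicle-control population median.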

| SMILES | z-score of subpopulation abundance |
| --- | --- |
| CO[C@H]1C[C@@H]2CC[C@@H](C)[C@@](O)(O2)C(=O)C(=O)N2CCCC[C@H]2C(=O)O[C@H]([C@H](C)C[C@@H]2CC[C@@H](OC(=O)C(C)(CO)CO)[C@H](OC)C2)CC(=O)[C@H](C)/C=C(\C)[C@@H](O)[C@@H](OC)C(=O)[C@H](C)C[C@H](C)/C=C/C=C/C=C/1C | 14.2 |
| C[C@@H](O)[C@H]1C(=O)N2C(C(=O)O)=C(S[C@@H]3CN[C@H](CNS(N)(=O)=O)C3)[C@H](C)[C@H]12 [Doripenem Hydrate] | -0.2 |
| CNCCC(Oc1ccc(C(F)(F)F)cc1)c1ccccc1 (stereo not given) [Fluoxetine HCl] | 0.21 |
| COc1ccc(C(=O)NCc2ccc(OCCN(C)C)cc2)cc1OC [Itopride hydrochloride] | 0.15 |
| COc1ccc(C2CNC(=O)C2)cc1OC1CCCC1 (stereo not drawn) [S- (+)-Rolipram] | -1.24 |
| Fc1ccc([C@@H]2CCNC[C@H]2COc2ccc3c(c2)OCO3)cc1 [Paroxetine HCl] | -1.08 |
| CC1=C(C(=O)OCCN(Cc2ccccc2)c2ccccc2)C(c2cccc([N+](=O)[O-])c2)C(P2(=O)OCC(C)(C)CO2)=C(C)N1 (stereo not given) [Efonidipine] | 2.5 |
| COc1ccc(CN2CCN(C(c3ccc(F)cc3)c3ccc(F)cc3)CC2)c(OC)c1OC [Lomerizine 2HCl] | -0.31 |
| C[C@]1(Cn2ccnn2)[C@H](C(=O)O)N2C(=O)C[C@H]2S1(=O)=O [Tazobactam] | 0.22 |
| CN[C@H](CC(C)C)C(=O)N[C@H]1C(=O)N[C@@H](CC(N)=O)C(=O)N[C@H]2C(=O)N[C@H]3C(=O)N[C@H](C(=O)N[C@H](C(=O)O)c4cc(O)cc(O)c4-c4cc3ccc4O)[C@H](O)c3ccc(c(Cl)c3)Oc3cc2cc(c3O[C@@H]2O[C@H](CO)[C@@H](O)[C@H](O)[C@H]2O[C@H]2C[C@](C)(N)[C@H](O)[C@H](C)O2)Oc2ccc(cc2Cl)[C@H]1O [Vancomycin] | -0.78 |
| CCCCCc1ccc(C)cc1O [Amylmetacresol] | 0.11 |
| Cc1c(-c2ccccc2)oc2c(C(=O)OCCN3CCCCC3)cccc2c1=O [Flavoxate HCl] | 1.06 |
| C[C@H](NCc1ccc(OCc2cccc(F)c2)cc1)C(N)=O [Safinamide Mesylate] | 0.24 |
| N[C@H]1CONC1=O [L-Cycloserine] | 1.18 |
| CNS(=O)(=O)CCc1ccc2[nH]cc(C3CCN(C)CC3)c2c1 [Naratriptan HCl] | -0.24 |
| C[C@@H]1CN(c2c(F)c(N)c3c(=O)c(C(=O)O)cn(C4CC4)c3c2F)C[C@H](C)N1 [Sparfloxacin] | -0.41 |
| COc1ccc(CC2c3cc(OC)c(OC)cc3CC[N+]2(C)CCC(=O)OCCCCCOC(=O)CC[N+]2(C)CCc3cc(OC)c(OC)cc3C2Cc2ccc(OC)c(OC)c2)cc1OC (stereo not given) [Atracurium Besylate] | 0.45 |
| C[C@H]1O[C@@H](O[C@H]2[C@@H](O)C[C@H](O[C@H]3[C@@H](O)C[C@H](O[C@H]4CC[C@@]5(C)[C@H](CC[C@@H]6[C@@H]5C[C@@H](O)[C@]5(C)[C@@H](C7=CC(=O)OC7)CC[C@]65O)C4)O[C@@H]3C)O[C@@H]2C)C[C@H](O)[C@@H]1O [Digoxin] | -0.61 |
| CCCc1nn(C)c2c(=O)[nH]c(-c3cc(S(=O)(=O)N4CCN(C)CC4)ccc3OCC)nc12 [Sildenafil Citrate] | -0.09 |
| CCN(CC)C(=O)N1CCN(C)CC1 [Diethylcarbamazine citrate] | -0.5 |

| SMILES | z-score of subpopulation abundance |
| --- | --- |
| Clc1ccc(CCC(Cn2ccnc2)Sc2c(Cl)cccc2Cl)cc1 (stereo not given) [Butoconazole nitrate] | 0.2 |
| CC(C)[C@H](N)C(=O)OCCOCn1cnc2c(=O)nc(N)[nH]c21 [Valaciclovir HCl] | -0.29 |
| N[C@@H]1CCCCN(c2c(F)cc3c(=O)c(C(=O)O)cn(C4CC4)c3c2Cl)C1 [Besifloxacin HCl] | -0.19 |
| COCCCN1CCC(NC(=O)c2cc(Cl)c(N)c3c2OCC3)CC1 [Prucalopride] | -0.29 |
| CN1CCC[C@@H]1Cc1c[nH]c2ccc(CCS(=O)(=O)c3ccccc3)cc12 [Eletriptan HBr] | -1.48 |
| O=C(Nc1cc(Cl)cc(Cl)c1O)c1c(O)c(Cl)cc(Cl)c1Cl [Oxyclozanide] | -0.27 |
| CC(=O)OCC1=C(C(=O)O)N2C(=O)[C@@H](NC(=O)CSc3ccncc3)[C@H]2SC1 [Cephapirin Benzathine] | -0.22 |
| Oc1c(Cl)cc(Cl)c2cccnc12 [Chloroxine] | 17.1 |
| C=C1c2cccc(O)c2C(O)=C2C(=O)[C@]3(O)C(O)=C(C(N)=O)C(=O)[C@@H](N(C)C)[C@@H]3[C@@H](O)[C@H]12 [Methacycline HCl] | -0.23 |
| Cc1nc2n(c(=O)c1CCN1CCC(c3noc4cc(F)ccc34)CC1)CCCC2 [Risperidone] | 0.14 |
| O=C1CC2(CCCC2)CC(=O)N1CCCCN1CCN(c2ncccn2)CC1 [Buspirone HCl] | -0.12 |
| CSc1nc2cc(Cl)c(Oc3cccc(Cl)c3Cl)cc2[nH]1 [Triclabendazole] | 1.09 |
| N=C(N)NC(=N)N1CCOCC1 [Moroxydine HCl] | 0.38 |
| NC(=N\CCCCCC/N=C(N)/N=C(\N)Nc1ccc(Cl)cc1)/N=C(\N)Nc1ccc(Cl)cc1 [Chlorhexidine diacetate] | 1.19 |
| Cc1ccnc(NS(=O)(=O)c2ccc(N)cc2)n1 [Sulfamerazine] | 0.98 |
| COc1cccc2c1C(=O)c1c(O)c3c(c(O)c1C2=O)C[C@@](O)(C(=O)CO)C[C@@H]3O[C@H]1C[C@H](N)[C@@H](O)[C@H](C)O1 [Epirubicin HCl] | 2.67 |
| CC1CCc2c(N3CCC(O)CC3)c(F)cc3c(=O)c(C(=O)O)cn1c23 (stereo not given) [Nadifloxacin] | 0.27 |
| Cn1c(=O)c2c(ncn2CC(O)CO)n(C)c1=O (stereo not given) [Dyphylline] | -1.44 |
| Cc1ccc(Sc2ccccc2N2CCNCC2)c(C)c1 | -0.73 |
| CC(=O)N[C@H]1[C@H]([C@H](O)[C@H](O)CO)OC(C(=O)O)=C[C@@H]1NC(=N)N [Zanamivir] | 0.82 |
